Source: PMC4336329 (PLoS ONE, 2015)
Hit rate of the full screen: of about 310,000 compounds, about 14,000 (4.5%) showed an effect of 50% or more. Effects have a minus sign here. The list comes from a sample in which strong results are over-represented; it also holds similar structures and randomly drawn compounds.

biological target: human ether-à-go-go-related gene (hERG) potassium channel (human, UniProt Q12809); assay: primary screen, population patch clamp on CHO cells stably expressing hERG; higher = less effect of the substance
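Also: peak tail current of the secondary pulse compared with the same well before compound.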

Chain of human ether-à-go-go-related gene (hERG) potassium channel (Q12809 whole entry, looked up): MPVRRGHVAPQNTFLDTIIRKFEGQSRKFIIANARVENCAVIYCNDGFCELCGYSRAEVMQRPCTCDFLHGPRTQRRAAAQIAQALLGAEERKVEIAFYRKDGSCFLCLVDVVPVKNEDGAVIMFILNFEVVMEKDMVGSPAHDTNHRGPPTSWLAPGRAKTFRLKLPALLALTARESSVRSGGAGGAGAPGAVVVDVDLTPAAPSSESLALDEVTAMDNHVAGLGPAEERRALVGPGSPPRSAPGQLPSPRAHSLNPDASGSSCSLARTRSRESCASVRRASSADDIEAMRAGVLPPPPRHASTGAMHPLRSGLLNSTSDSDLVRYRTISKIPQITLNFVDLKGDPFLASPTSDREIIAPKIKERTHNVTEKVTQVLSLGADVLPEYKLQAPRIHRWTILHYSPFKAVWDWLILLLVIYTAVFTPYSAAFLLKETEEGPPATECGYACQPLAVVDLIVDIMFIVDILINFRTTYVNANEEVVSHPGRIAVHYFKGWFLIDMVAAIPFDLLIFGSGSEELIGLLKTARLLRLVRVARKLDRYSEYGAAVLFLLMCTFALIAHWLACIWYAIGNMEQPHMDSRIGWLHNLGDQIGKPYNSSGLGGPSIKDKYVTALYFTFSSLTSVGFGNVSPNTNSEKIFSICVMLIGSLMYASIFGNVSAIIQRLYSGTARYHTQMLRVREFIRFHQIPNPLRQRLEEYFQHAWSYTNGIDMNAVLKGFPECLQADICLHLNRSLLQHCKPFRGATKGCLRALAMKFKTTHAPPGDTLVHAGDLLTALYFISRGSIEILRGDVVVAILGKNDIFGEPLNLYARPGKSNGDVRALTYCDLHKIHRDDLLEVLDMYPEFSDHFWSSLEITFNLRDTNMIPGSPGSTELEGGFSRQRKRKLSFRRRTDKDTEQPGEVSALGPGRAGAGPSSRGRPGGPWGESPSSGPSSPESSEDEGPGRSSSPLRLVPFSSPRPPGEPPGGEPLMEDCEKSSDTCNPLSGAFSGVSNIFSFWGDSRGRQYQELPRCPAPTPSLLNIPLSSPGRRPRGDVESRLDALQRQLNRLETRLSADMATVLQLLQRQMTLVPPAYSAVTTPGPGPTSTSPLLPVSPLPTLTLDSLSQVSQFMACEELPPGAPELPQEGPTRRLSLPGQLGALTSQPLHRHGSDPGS

Structure (SMILES)	hERG current change (%, negative = inhibition) at 10uM [%]
Cc1sc2ncnc(OCC(=O)NCc3cccs3)c2c1C	6.03
COc1ccc(OCC(O)CN2CCN(c3ccc(Cl)cc3)CC2)cc1 (centres unmarked)	-30.7
COc1cccc(NC(=S)N(Cc2ccc(C)cc2)Cc2ccccn2)c1	-30.2
CCOC(=O)N1CCC(N(CCN(C)C)C(=S)Nc2cccc(SC)c2)CC1	-11.6
Cc1ccc(S(=O)(=O)N2CCN(Cc3nc4ccccc4n3C)CC2)cc1	-53.5
CCC(C(=O)NC(C)(C)C)N(Cc1ccco1)C(=O)CNS(=O)(=O)c1ccc(OC)cc1 (centres unmarked)	7.49
CCN(C(=O)COC(=O)c1ccc(OC)c(S(=O)(=O)N(C)Cc2ccccc2)c1)C1CCS(=O)(=O)C1 (centres unmarked)	-30.9
O=C(NCc1cccs1)c1ccccc1F	-3.47
O=C(Nc1ccc(Br)cc1)N1CCc2ccccc2C1	2.91
COc1ccc(N2CCN(C(=O)Cn3cnc4sc(C)c(S(=O)(=O)N5CCOCC5)c4c3=O)CC2)cc1	-20.7
CC(C)CNC(=O)C1Nc2ccccc2C2C=CCC12 (centres unmarked)	-6.43
Cc1cc(C[n+]2ncsc2N)c2ncccc2c1.[Br-]	-33.8
O=C(/C=C/c1cn(CC(O)CN2CCOCC2)c2ccccc12)c1cccs1 (centres unmarked)	-21.8
COc1cc(NC(=O)COC(=O)Cn2cnc3c2c(=O)n(C)c(=O)n3C)cc(OC)c1	1.05
Cc1ccccc1NC(=O)C1CCN(c2cc(-c3ccccc3)nc3ncnn23)CC1	-8.86
O=C(CSc1nncn1-c1cccnc1)Nc1ccccc1C(F)(F)F	4.9
COc1cc(C2C(C#N)=C(N)Oc3cc(O)ccc32)cc(OC)c1OC (centres unmarked)	4.91
CCCN(CCC)c1ncnc2nc[nH]c12	-7.36
CN(CCCC(=O)NCc1ccco1)S(=O)(=O)c1ccccc1	-5.89
Cc1c(Cl)cccc1NC(=S)N(CCN(C)C)C(C)c1ccco1 (centres unmarked)	-55.9
CCOC(=O)C1CCN(C/C=C/c2ccccc2OC)CC1	-20.5
O=C(Nc1ccc(F)cc1)C1COc2ccccc2O1 (centres unmarked)	9.07
O=C(CCC(=O)N1CCOc2ccccc21)NCCCN1CCCCC1	7

Structure (SMILES)	hERG current change (%, negative = inhibition) at 10uM [%]
CNC(=O)NC(=O)COC(=O)CCc1nc(=O)c2ccccc2n1C	-19.2
CSc1nc(SC)c2c3c(oc2n1)COC(C)(C)C3	7.86
O=C(N/C(=C\c1ccccc1Cl)C(=O)N1CCOCC1)c1ccc([N+](=O)[O-])cc1	-66
CCOc1ccc(N(CC)S(=O)(=O)c2ccc3c(c2)oc(=O)n3C)cc1	-5.43
CC1CCCN(CC(O)COCc2ccccc2)C1.Cl (centres unmarked)	-1.07
COc1ccc(Cn2c(=O)[nH]c3cc(C(=O)NC4CCCC4)ccc3c2=O)cc1	15.1
CN1C(=O)C(CC(=O)Nc2ccc(F)cc2)N(NC(=O)c2cccc(F)c2)C1=S (centres unmarked)	-3.79
C[C@H](NC(=O)c1cc2c(cn1)[nH]c1ccccc12)C(=O)O	18.4
C/C(=N/NC(=O)CN1CCN(S(=O)(=O)c2ccc(Br)cc2)CC1)c1ccncc1	-80.3
CC(=O)Nc1cccc(N(C(=O)C2COc3ccccc3O2)C(C(=O)NC2CCCCC2)c2cn(C)nc2C)c1 (centres unmarked)	24.1
O=S(=O)(c1ccccc1C(F)(F)F)N1CCN(S(=O)(=O)c2ccccc2C(F)(F)F)CC1	-2.32
C=CCn1c(SCc2ccc(C#N)cc2)nnc1-c1ccc(C)cc1	-71.3
COc1ccc(OC)c2c1cc(C(=O)N[C@@H](C)C(=O)N[C@@H](C(=O)O)c1ccccc1)n2C	19.2
CCOC(=O)C1CCCN(Cc2nc(N)nc(Nc3ccccc3OC)n2)C1 (centres unmarked)	-70.8
COc1ccc(-c2[nH]ncc2CN2CCN(Cc3cccs3)CC2)cc1F	-31.2
CC(=O)Nc1ccc2c(c1)nc(CCN1CCN(C)CC1)n2C	-2.56
CC(C)C(OC(=O)c1nsc(Cl)c1Cl)C(=O)NC1CCCCC1 (centres unmarked)	-17.7
Cc1ccc(Oc2ncccc2/C=N/OCc2ccc(Cl)cc2Cl)cc1	14.7
COc1ccc(/C(C)=N/NC(=O)c2cc(-c3cccnc3)nc3ccccc23)cc1	10.6
COc1ccc(OC)c(C2CC(=O)c3c([nH]c(C(=O)OCC4CCCO4)c3C)C2)c1 (centres unmarked)	3.54
CCN(CC(=O)NCc1cccs1)C(=O)c1ccc(NS(=O)(=O)c2cccc([N+](=O)[O-])c2)cc1	-19.7
Cc1ccc(CCN2CC(C(=O)NCCc3ccccc3)CC2=O)cc1 (centres unmarked)	-3.16
N#Cc1nc(COc2cccc(Cl)c2)oc1NCc1ccncc1	-73.7

Structure (SMILES)	hERG current change (%, negative = inhibition) at 10uM [%]
COCCNC(=S)N1CCC(c2nc(-c3ccc(N(C)C)cc3)no2)CC1	-12.9
Cc1cccc(NC(=S)N(C)C2CCCCC2)c1	5.51
CCOC(=O)C1(Cc2ccccc2)CCN(CC2CC=CCC2)CC1 (centres unmarked)	-54.9
COC(=O)c1c(C)[nH]c(C)c1-c1ccccc1	-5.37
COc1ccc(-n2nnnc2SC(C)C(N)=O)cc1 (centres unmarked)	8.68
CC(CCN1CCOCC1)c1ccccc1 (centres unmarked)	21.9
CCOC(=O)c1ccc(NC(=O)CN2C(=O)C(C)SC(C)C2=O)cc1 (centres unmarked)	8.95
N=c1c(C(=O)NCc2ccco2)cc2c(=O)n3ccccc3nc2n1CCc1ccccc1	-76.7
CCOc1cc(C(=O)N/N=C(\C)Cc2ccc(OC)cc2)cc(OCC)c1OCC	-3.15
CCOC(=O)c1oc2ccccc2c1CN1CCN(C)CC1.Cl	-61.5
CC1CCN(CC(=O)c2cccc(C(F)(F)F)c2)CC1.O=C(O)C(=O)O	7.63
CN(C)S(=O)(=O)c1cccc(NC(=O)Cn2cnc3ccccc3c2=O)c1	8.28
CCOCCCn1c(=NC(=O)c2ccc(OC)c(OC)c2)c(C#N)cc2c(=O)n3cccc(C)c3nc21	-63.4
CCOc1cc(C2Nc3ccccc3C(=O)N2c2ccccc2OC)ccc1O (centres unmarked)	1.46
CCOC(=O)C[N+](C)(C)CCOC1CC2CCC1(C)C2(C)C.[Cl-] (centres unmarked)	10.3
CN(c1ccccc1)c1nc(N2CCCC2)nc(-n2ccnc2)n1	-19.5
COCCCn1c(SCC(=O)NC2CCCCC2)nnc1-c1ccncc1	19.8
CCOc1ccc(OCCOCCN2CCOCC2)cc1.O=C(O)C(=O)O	0.827
CCN1CCN(C(=O)C2CCN(S(=O)(=O)c3ccc4c(c3)NC(=O)C(C)S4)CC2)CC1 (centres unmarked)	14.1
Cc1cc(C)c(NC(=O)CSc2nnc(CNC(=O)c3ccccc3F)o2)c(C)c1	-6.38
CN(Cc1nc(-c2cnccn2)no1)CC1(c2ccccc2)CC1(C)C (centres unmarked)	4.2
CCN(CC)CCn1c(SCC(=O)Nc2cccc(OC)c2)nc2c(sc3ccccc32)c1=O	-69.2
Cc1cc(C)c2nc3nc(C)cc(C)c3c(N)c2c1	-65.5

Structure (SMILES)	hERG current change (%, negative = inhibition) at 10uM [%]
CCOc1cc(-c2noc(CCC(=O)Nc3cccnc3)n2)ccc1OC	10.4
CCOC(=O)C1(CC2CCCCO2)CCN(S(=O)(=O)c2ccc(C)s2)CC1 (centres unmarked)	9.12
O=C(Nc1ccccc1)N1CCN(Cc2ccc(Cl)cc2)CC1	-33.8
O=C(CSc1n[nH]c(=O)n1Cc1ccco1)c1ccc2c(c1)OCCO2	15
CC1CCN(C(=O)CN(c2ccc3c(c2)OCCO3)S(=O)(=O)c2ccccc2)CC1	-26.6
O=C(Nc1ccc(Cl)c(S(=O)(=O)N2CCOCC2)c1)[C@@H]1CCCN1C(=O)c1cccs1	-57.6
COc1ccc(S(=O)(=O)N2CCCN(CCC(=O)Nc3cccc(C(F)(F)F)c3)CC2)cc1	-69.6
CCOC(=O)C1(Cc2cccc(F)c2)CCN(Cc2cnc(C)s2)CC1	-2.73
COC(=O)c1ccc(COc2ccc(Cl)cc2)o1	2.11
N#CC1=C(SCc2ccccc2)NC(=O)CC1c1ccco1 (centres unmarked)	10.9
CSc1cccc(NC(=S)N2CCC(N(C)C3CCCCC3)CC2)c1	-64.4
CCN(CC)CCn1c(C)nc2c(sc3nc4c(cc32)COC(C)(C)C4)c1=O	-22.3
COc1ccc(C2C(C#N)=C(N)Oc3n[nH]c(C)c32)cc1CN1CCN(c2ccc(F)cc2)CC1 (centres unmarked)	-65.6
Cc1cccc(CN2CCC(CNC(=O)C3CCCN(S(=O)(=O)c4cnc[nH]4)C3)CC2)c1 (centres unmarked)	-1.13
Cc1cccc(CCNC(=O)CN(C)S(=O)(=O)c2cnc[nH]2)c1	4.07
Cc1ccccc1C(=O)NC1CCN(CC(=O)Nc2ccccc2Cl)CC1	-14.4
C=Cn1c(C(=O)O)ccc1-c1ccc(CC)cc1	-5.29
COc1ccc(NC(=O)CCSc2ccc3ccccc3n2)cc1	-11.7
CCOC(=O)N1CCC(Nc2c(OCC)c(=O)c2=O)CC1	3.96
CC(C)c1ccc(CN2CCC(Oc3ccc(C(=O)N4CCCC4)cc3)CC2)cc1	-71.6
